Results published in PubChem BioAssay.
Active and inactive are the calls of the source.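 Rule for the calls, unless noted: active = inhibition of the reporter signal at or above 50%; inactive = inhibition below 50%.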

Legend:
[1] = inhibitors of TNFa-induced NFkB p65 translocation, primary screen, imaging, HUVEC, MLSMR starter and 10KST1 sets (AID 438;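 active = inhibition above 20% together with a positive visual image hit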;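 note: compound added about 3h40 before a 20 min TNFalpha stimulation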;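 for inhibition: signal is the nuclear over cytoplasmic p65 intensity ratio per well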); conditions: HUVEC TNFa-induced p65 nuclear translocation; cell count: measured here: nuclei count (cytotoxicity indicator), at 2.08 µM; inhibition: at 2 µM, stronger effect = higher value, 0% TNFa-plus-vehicle, 100% no-TNFa wells
[2] = reduction of polyQ htt aggregates in cells – imaging, exon1htt(103Q)mCFP cells, high-content imaging, primary screen (AID 483;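 active = visual image review flags a hit and inhibition of aggregation exceeds 20%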;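 note: compound exposure lasted 3 days before fixation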;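 for nuclei count: percent of the per-plate median nuclei count of sample wells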); conditions: exon1htt(103Q)mCFP cell line, aggregate imaging, at 2 µM; inhibition of aggregation: stronger effect = higher value; nuclei count: measured here: cell count, toxicity
[3] = endothelial E-selectin expression blockers – imaging, HUVEC, immunofluorescence, MLSMR starter and 10KST1 sets, primary screen (AID 487;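 active = visually confirmed hit in the image check and inhibition above 20%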;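 for inhibition: signal is fraction of cell area covered by stained E-selectin grains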;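 for nuclei count: 100% = median nuclei count of all wells on the same plate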); conditions: HUVEC TNFalpha-induced E-selectin immunofluorescence imaging, at 2 µM; inhibition: stronger effect = higher value; nuclei count: measured here: cell number, toxicity
[4] = molecular target: Voltage-gated potassium channel subunit beta-2 (Rattus norvegicus) (UniProt P62483); assay: inhibitors of rat Kvbeta2 reductase activity – biochemical, NADPH fluorescence, primary screen (AID 622;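 active = fluorescence slope higher than the sample average by over 3 SD, cut at about -0.22 in these data, passing the limit was not always enough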;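 note: slope of raw intensity against log time taken from 70 to 1610 s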); conditions: recombinant KvBeta, 4-cyanobenzaldehyde reduction, at 10 µM, stronger effect = higher value
[5] = molecular target: Voltage-gated potassium channel subunit beta-2 (Rattus norvegicus) (UniProt P62483); assay: enhancers of rat Kvbeta2 NADPH turnover – biochemical, NADPH fluorescence, primary screen (AID 623;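 active = NADPH fluorescence slope more negative than the mean of all samples by about 3 SD, 99.7% confidence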;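 note: fluorescence intensity change per second fitted from 20 to 320 s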); conditions: Recombinant KvBeta, NADPH fluorescence decrease slope, 10 min; at 10 µM; stronger effect = lower value
[6] = molecular target: Alpha-2C adrenergic receptor (Homo sapiens) (UniProt P18825); assay: compounds altering alpha2C-coupled GIRK flux – cell-based, HEK293 alpha2C/GIRK1/2, thallium flux, primary screen (AID 624;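 active = fluorescence slope after compound addition differing from the mean of all screened samples at 99.7% confidence, in either direction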;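 note: slope of fluorescence ratio to pre-addition baseline per second over 15 to 24 s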); conditions: thallium flux BTC fluorescence, at 10 µM, actives lie on both sides
[7] = blockers of RIG-like receptor reporter activation – cell-based, Sendai virus stimulus, luciferase, 10K MLSCN set, TLR/RLR signaling modifier project, primary screen (AID 602276;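 active = inhibition at or above 50% at 10 µM; inactive = inhibition below 50%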;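 note: firefly luciferase from ISG56 promoter only with Renilla not read in this screen; 0% = Sendai virus plus DMSO and 100% = medium plus DMSO without virus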); conditions: HEK293 RL24 IRF3 luciferase reporter, at 10 µM, stronger effect = higher value
[8] = TLR3 IRF3 reporter activation blockers – cell-based, poly I:C stimulus, luciferase, 10K MLSCN set, primary screen (AID 602277); conditions: HEK293-TLR3 RL24 IRF3 luciferase reporter, at 10 µM, stronger effect = higher value

Sequence of Voltage-gated potassium channel subunit beta-2 (Rattus norvegicus) (P62483 whole entry, looked up): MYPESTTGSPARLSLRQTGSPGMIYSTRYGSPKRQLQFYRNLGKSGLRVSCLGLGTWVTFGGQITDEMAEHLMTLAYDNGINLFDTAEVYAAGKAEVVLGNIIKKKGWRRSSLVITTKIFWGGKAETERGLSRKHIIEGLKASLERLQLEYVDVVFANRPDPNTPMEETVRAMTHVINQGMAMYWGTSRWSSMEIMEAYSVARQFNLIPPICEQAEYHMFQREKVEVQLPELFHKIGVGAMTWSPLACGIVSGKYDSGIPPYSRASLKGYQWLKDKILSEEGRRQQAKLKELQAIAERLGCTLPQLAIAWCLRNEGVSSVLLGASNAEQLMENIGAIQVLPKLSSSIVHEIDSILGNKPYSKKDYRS
Sequence of Alpha-2C adrenergic receptor (Homo sapiens) (P18825 whole entry, looked up): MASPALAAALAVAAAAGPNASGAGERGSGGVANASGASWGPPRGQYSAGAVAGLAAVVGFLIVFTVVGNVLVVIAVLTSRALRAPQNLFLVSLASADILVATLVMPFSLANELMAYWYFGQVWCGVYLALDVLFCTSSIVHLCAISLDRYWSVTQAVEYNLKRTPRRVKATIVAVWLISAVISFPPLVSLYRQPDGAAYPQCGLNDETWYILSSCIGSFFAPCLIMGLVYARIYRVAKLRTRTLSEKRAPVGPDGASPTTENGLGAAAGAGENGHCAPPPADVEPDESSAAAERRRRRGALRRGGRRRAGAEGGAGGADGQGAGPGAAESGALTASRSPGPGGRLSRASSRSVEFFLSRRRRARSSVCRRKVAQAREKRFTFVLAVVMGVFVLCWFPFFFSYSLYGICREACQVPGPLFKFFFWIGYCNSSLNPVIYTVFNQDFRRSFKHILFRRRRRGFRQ

| SMILES | cell count [1] | inhibition [1] | inhibition of aggregation [2] | nuclei count [2] | inhibition [3] | nuclei count [3] | fluorescence slope [4] | NADPH fluorescence slope [5] | slope [6] | inhibition [7] | inhibition [8] |
| --- | --- | --- | --- | --- | --- | --- | --- | --- | --- | --- | --- |
| CCCNC(=O)CS(=O)(=O)Cc1nc(-c2cccc(OC)c2)oc1C | 781 | 3.5% (inactive) | 12.5% (inactive) | 99.7% | -52% (inactive) | 127% | -0.543 (inactive) | 4.4e-05 (inactive) | 0.007 (inactive) | 9.03% (inactive) | -7.6% (inactive) |
| CCOCCCn1c(=NC(C)=O)c(C(=O)OCC)cc2c(=O)n3ccccc3nc21 | 473 | -3.3% (inactive) | 2.4% (inactive) | 108% | -119% (inactive) | 129% | -0.114 (inactive) | -3.8e-05 (inactive) | 0.00394 (inactive) | -7.28% (inactive) | -15% (inactive) |
| COc1ccc(N2CCN(C(c3ccccc3)c3sc4nc(C)nn4c3O)CC2)cc1 (stereo not drawn) | 694 | -12.9% (inactive) | -0.9% (inactive) | 112% | -21.7% (inactive) | 96.4% | -0.452 (inactive) | -4.8e-05 (inactive) | 0.00526 (inactive) | 8.1% (inactive) | 11.1% (inactive) |
| CC(NC(=O)C1CC1)C(c1cccs1)N1CCN(c2ccccc2)CC1 (stereo not drawn) | 884 | 4.2% (inactive) | -7.2% (inactive) | 100% | -17.3% (inactive) | 116% | -0.495 (inactive) | -3e-05 (inactive) | 0.00607 (inactive) | 6.3% (inactive) | 23.6% (inactive) |
| Nc1nc2n(n1)C(c1cccc(Br)c1)CC(c1ccccc1)N2 (stereo not drawn) | 645 | 13.8% (inactive) | -26.4% (inactive) | 114% | -39.6% (inactive) | 111% | -0.59 (inactive) | 9.1e-06 (inactive) | 0.00794 (inactive) | 13.2% (inactive) | 37% (inactive) |
| Cc1nn(C)c(C)c1NC(=O)CSc1nc(Cc2ccccc2)nc2c1cnn2-c1ccccc1 | 360 | -0.5% (inactive) | -17.9% (inactive) | 105% | -127% (inactive) | 121% | -0.491 (inactive) | -6.6e-05 (inactive) | 0.00793 (inactive) | 12% (inactive) | 3.8% (inactive) |
| CCOC(=O)C1CCN(C(=O)COc2ccc(S(=O)(=O)NC(C)C)cc2Cl)CC1 | 718 | 1.5% (inactive) | 9% (inactive) | 109% | -3.9% (inactive) | 97.5% | -0.46 (inactive) | -1.1e-05 (inactive) | 0.00357 (inactive) | 12% (inactive) | 9.55% (inactive) |
| O=C(CN1CCC(c2nc3ccccc3s2)CC1)NCc1cccs1 | 699 | -1% (inactive) | 12.8% (inactive) | 87.9% | -4.6% (inactive) | 103% | -0.604 (inactive) | -3.9e-05 (inactive) | 0.00309 (inactive) | -1.46% (inactive) | -58.5% (inactive) |
| Cc1ccc(C)c2[nH]c(=O)c(CCNC(=O)CC(C)(C)C)cc12 | 650 | -5.3% (inactive) | 33.1% (inactive) | 63.8% | 16.6% (inactive) | 90.8% | -0.557 (inactive) | -5.3e-05 (inactive) | 0.00614 (inactive) | 4.63% (inactive) | 16.5% (inactive) |
| CC1(C)COCN1S(=O)(=O)c1ccc(C(=O)Nc2nnc(-c3ccc(Cl)s3)o2)cc1 | 440 | 10.8% (inactive) | -2.8% (inactive) | 98.3% | -26.4% (inactive) | 93.8% | -0.545 (inactive) | 1.8e-05 (inactive) | 0.00616 (inactive) | 49.1% (inactive) | 36.9% (inactive) |
| CCN(CC)c1ccc(-c2c(C#N)c(N)nc(OC)c2C#N)cc1 | 426 | -3.8% (inactive) | -21% (inactive) | 112% | -13.4% (inactive) | 113% | -0.0839 (inactive) | 5.4e-06 (inactive) | 0.00577 (inactive) | -0.552% (inactive) | 18.3% (inactive) |
| Cc1c(Cl)cnc(NC(=O)COC(=O)C(NC(=O)c2ccco2)C(C)C)c1Cl (stereo not drawn) | 362 | 7.4% (inactive) | -2.1% (inactive) | 80.5% | -17.2% (inactive) | 112% | -0.584 (inactive) | -3.9e-05 (inactive) | 0.00552 (inactive) | 6.87% (inactive) | 5.64% (inactive) |
| N#C/C(=C(/O)COC(=O)CCC1CCCCC1)c1nc2ccccc2[nH]1 | 317 | -3.4% (inactive) | -9.2% (inactive) | 120% | -3.3% (inactive) | 113% | -0.595 (inactive) | -3.2e-05 (inactive) | 0.0028 (inactive) | 16.8% (inactive) | 24.8% (inactive) |
| CCOC(=O)Nc1nnc(-c2ccccc2OC)s1 | 613 | -2.7% (inactive) | -8.8% (inactive) | 108% | 10.1% (inactive) | 102% | -0.514 (inactive) | 1.1e-05 (inactive) | 0.00542 (inactive) | -20.9% (inactive) | -24.1% (inactive) |
| O=C(CN1C(=O)CC(c2ccco2)Sc2ccccc21)Nc1ccccc1F (stereo not drawn) | 551 | -2.9% (inactive) | -3.5% (inactive) | 111% | -28.3% (inactive) | 110% | -0.588 (inactive) | 1.9e-05 (inactive) | 0.00681 (inactive) | 12.5% (inactive) | 15.3% (inactive) |
| Fc1ccccc1C(c1nnnn1Cc1ccc2c(c1)OCO2)N1CCN(Cc2ccccc2)CC1 (stereo not drawn) | 324 | -0.8% (inactive) | -2.5% (inactive) | 112% | 30.7% (inactive) | 108% | -0.631 (inactive) | 1.1e-05 (inactive) | 0.00506 (inactive) | -8.04% (inactive) | -3.59% (inactive) |
| COc1ccc(-n2c(=O)c3c4c(sc3n3cnnc23)CC(C)CC4)cc1 (stereo not drawn) | 370 | 0.2% (inactive) | -5.1% (inactive) | 80.3% | -108% (inactive) | 116% | -0.46 (inactive) | -4.9e-05 (inactive) | 0.00768 (inactive) | 23.9% (inactive) | 2.31% (inactive) |
| CC(=O)N1CCN(c2ccc(N=Cc3c(O)n(Cc4ccccc4)c(=O)[nH]c3=O)cc2)CC1 | 344 | 6.8% (inactive) | -13.5% (inactive) | 102% | -9.7% (inactive) | 105% | -0.525 (inactive) | 1.9e-05 (inactive) | 0.00469 (inactive) | 14.1% (inactive) | 22.9% (inactive) |
| COc1ccc(C(C(C(=O)c2ccco2)N2CCOCC2)N2CCOCC2)cc1 (stereo not drawn) | 534 | 5.4% (inactive) | 2.2% (inactive) | 87.8% | 57.2% (inactive) | 91.5% | -0.401 (inactive) | 1.7e-05 (inactive) | 0.0056 (inactive) | 2.32% (inactive) | -5.02% (inactive) |
| c1ccc(Cc2nn3c(Cn4cnc5ccccc54)nnc3s2)cc1 | 415 | 1.4% (inactive) | 9.2% (inactive) | 80.7% | -19.6% (inactive) | 91.6% | -0.512 (inactive) | -5.6e-05 (inactive) | 0.00479 (inactive) | 15.8% (inactive) | -2.79% (inactive) |
| Cc1cc(C)c(NC(=O)Cn2cc3c(n2)CCCC3)c(C)c1 | 738 | -7.9% (inactive) | -4.1% (inactive) | 76.3% | -1.2% (inactive) | 110% | -0.515 (inactive) | -2e-05 (inactive) | 0.00662 (inactive) | 26.1% (inactive) | 11.6% (inactive) |
| Cc1cc(C(=O)NCCN2CCCCC2C)n(-c2ccccc2)n1 (stereo not drawn) | 879 | 0.6% (inactive) | 11.3% (inactive) | 96% | -39.7% (inactive) | 113% | -0.552 (inactive) | -4.7e-05 (inactive) | 0.0056 (inactive) | 1.98% (inactive) | 23.7% (inactive) |
| O=C(COC(=O)c1ccccc1Oc1ccccc1)NC1CCS(=O)(=O)C1 (stereo not drawn) | 33 | 74.9% (active) | 0% (inactive) | 95.2% | -124% (inactive) | 116% | -0.521 (inactive) | -1.6e-05 (inactive) | 0.00666 (inactive) | 8.04% (inactive) | -20% (inactive) |
| O=C(c1cccnc1)N1CCN(Cc2ccc3c(c2)OCO3)CC1 | 64 | 11% (inactive) | -2.8% (inactive) | 88.3% | 29.2% (inactive) | 87.6% | -0.411 (inactive) | -5.6e-05 (inactive) | 0.00498 (inactive) | 14.2% (inactive) | 13.5% (inactive) |
| COCC(C)NC(=O)NC(=O)c1ccc(Cl)cc1 (stereo not drawn) | 715 | 0.4% (inactive) | 10.2% (inactive) | 100% | -67.6% (inactive) | 98.3% | -0.476 (inactive) | 2.1e-05 (inactive) | 0.00585 (inactive) | 14.1% (inactive) | 12.5% (inactive) |
| Cc1cccc(C(=O)N2CCC(n3nnc4cc(F)ccc43)CC2)c1 | 695 | -12.5% (inactive) | -26.4% (inactive) | 101% | 13.4% (inactive) | 106% | -0.325 (inactive) | -2e-05 (inactive) | 0.0067 (inactive) | 5.99% (inactive) | 6.27% (inactive) |
| O=C1N(CCCCN2C(=O)C3(OCCO3)c3ccccc32)c2ccccc2C12OCCO2 | 578 | -18.8% (inactive) | -8.4% (inactive) | 104% | -60.9% (inactive) | 112% | -0.381 (inactive) | 2.4e-05 (inactive) | 0.00398 (inactive) | 9.05% (inactive) | 16.5% (inactive) |
| CCOC(=O)c1ccccc1NC(=O)N1CCn2c(C)ccc2C1CC (stereo not drawn) | 383 | 2.8% (inactive) | -42% (inactive) | 105% | -50.1% (inactive) | 110% | -0.579 (inactive) | -3.2e-05 (inactive) | 0.00545 (inactive) | -0.392% (inactive) | 8.3% (inactive) |
